Bioassay records (PubChem BioAssay)
Six1-Eya2 inh: inhibitors of human Six1/Eya2 interaction | AlphaScreen GST-Six1/His-Eya2 binding, biochemical; stronger effect = lower value | activity change, % (concentration not given with the values) | AID 651725 | Q15475+O00167 | actives 0.56% (n = 360,000)
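AlphaScreen with GST-Six1 and His-Eya2 (5X mix: 250 nM and 500 nM), glutathione donor and nickel acceptor beads; buffer 50 mM Tris pH 8.0, 300 mM NaCl, 1 mM TCEP; 1 h at 37 C in the dark.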
JMJD2E inh: blocks human JMJD2E demethylase activity | B2RXH2 | JMJD2E catalytic domain, FDH-coupled NADH fluorescence (FDH is formaldehyde dehydrogenase) | Potency, µM (titrated, usually from 57.1 µM), hits mostly inhibitors | actives 1.6% (n = 230,000); active means well fitted inhibition curve with a large enough effect, not every such curve was filed as active; inconclusive means small, poorly fitted or top-dose-only effect, or another doubt; inactive means no such curve, though single readings can be large or run the other way; further: nearly all actives have a fitted effect of over 50% in size
Target sequence (B2RXH2 1-337 limits assumed): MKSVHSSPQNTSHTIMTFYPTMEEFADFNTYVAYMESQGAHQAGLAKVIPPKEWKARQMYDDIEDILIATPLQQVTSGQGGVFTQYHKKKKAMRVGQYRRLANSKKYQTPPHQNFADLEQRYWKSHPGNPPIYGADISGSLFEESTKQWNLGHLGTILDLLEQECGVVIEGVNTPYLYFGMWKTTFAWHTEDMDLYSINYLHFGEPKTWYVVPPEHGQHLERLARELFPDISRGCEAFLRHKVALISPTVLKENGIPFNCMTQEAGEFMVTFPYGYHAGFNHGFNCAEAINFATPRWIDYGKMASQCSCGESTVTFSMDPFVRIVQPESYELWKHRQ
hERG WT inh: inhibitors of human wildtype KCNH2 potassium channel; U2OS, BacMam KCNH2, thallium flux FluxOr; stronger effect = lower value; activity change, % at 1.84 µM; actives 0.37% (n = 340,000);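 active means maximum activity change below -70%; inconclusive means maximum activity change between -70% and -50%; inactive means maximum activity change above -50%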
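U2OS cells transduced with wild-type KCNH2 virus are loaded with FluxOr dye for 45 min, and thallium flux is measured in kinetic reads before and after stimulation buffer. Rate constants are normalized to DMSO controls.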
CtBP-E1A blk: inhibitors of CtBP/E1A interaction; AlphaScreen GST-E1A/His-CtBP binding, 1536-well; stronger effect = lower value; activity change, % (no concentration beside the values); actives 0.49% (n = 340,000)
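GST-E1A and His-tagged CtBP (125 nM each as 5X stock) were preincubated with pin-transferred compound for 2 h at 37 °C in the dark, then glutathione donor and nickel acceptor beads were added for 1 h before AlphaScreen reading.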
KCNH2 3.1 inh: KCNH2 3.1 (human) potassium channel inhibition; activity change, % (tested at about 1.8 µM); actives 0.95% (n = 340,000); U2OS KCNH2 3.1, thallium flux FluxOr; stronger effect = lower value;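 active means maximum activity change below -70%; inconclusive means maximum activity change from -70% to -50%; inactive means maximum activity change above -50%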;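 further: thallium influx rate constant from kinetic fluorescence after stimulation buffer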
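Normalized rate constant (relative to positive and negative DMSO controls) derived from a 2 min kinetic fluorescence read after stimulation; U2OS cells expressing the 3.1 isoform via virus at 1.77 x 10^8 /mL.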
Each line names hits and unclear results; the compound was inactive in the other large screens; ! = not confirmed by another sample. In the library only some 2% were active in any assay of this set; here they are far more common. Unless noted, no stated cut-off is given here; in the data, active means activity change below about -65%; inconclusive means mostly about -30% to -63%; inactive means weaker than that.

COCCNc1nc(=S)[nH]c2cc(OC)c(OC)cc12	Six1-Eya2 inh -80, CtBP-E1A blk -87
COc1cc(OC)cc(C(=O)Nc2cccc(NC(=O)c3ccccc3)c2)c1	none (no result: JMJD2E inh)
O=C(Nc1ccc(CN2CCCCC2)cc1)c1sc2ccccc2c1Cl	KCNH2 3.1 inh -100
CN1CCC(=O)N(CCOc2ccccc2)CC1	Six1-Eya2 inh -83, CtBP-E1A blk -86 (no result: JMJD2E inh)
COCCNC(=O)/C(C#N)=C/c1ccc(N2CCOCC2)o1	JMJD2E inh inconclusive
O=c1[nH]c(Cc2ccccc2)nc2ccccc12	none
COc1ccc(NC(=O)c2ccc(CN3CCN(c4ccccc4)CC3)cc2)cc1OC	none
O=C(NC1CCCc2ccccc21)c1cc(F)cc(F)c1 (stereo unspecified)	none (no result: JMJD2E inh)
O=c1[nH]nc(N=Nc2c(O)[nH]c3ccc(F)cc23)c(=O)[nH]1	Six1-Eya2 inh -80, CtBP-E1A blk -71 (no result: JMJD2E inh)
CC(C)(C)OC(=O)NCCCC[C@H](NC(=O)c1[nH]cnc1C(=O)Nc1ccc(Cl)cc1)C(=O)OC(C)(C)C	JMJD2E inh 22.4µM (no result: CtBP-E1A blk)
COc1cc(N/N=C/c2ccc(N(C)C)cc2)ncn1	JMJD2E inh inconclusive (no result: CtBP-E1A blk)
O=C(NC1CCCc2ccccc21)c1cncc(Br)c1 (stereo unspecified)	KCNH2 3.1 inh -70.9
Oc1ccc(/C=N/NC(=S)N/N=C/c2ccc(O)cc2)cc1	Six1-Eya2 inh inconclusive, CtBP-E1A blk -67
COC(=O)[C@@]1(Cc2ccc(F)cc2)[C@H]2c3cc(C(=O)N4CCCC4)n(Cc4ccc(C(F)(F)F)nc4)c3C[C@H]2CN1C(=O)c1ccccc1	none
O=S(=O)(c1ccc(Cl)cc1)c1cc(O)ccc1O	none (no result: JMJD2E inh, CtBP-E1A blk)
O=C(c1ccc(-c2ccc(Cl)cc2)o1)N1CCN(c2ccc([N+](=O)[O-])cc2Cl)CC1	CtBP-E1A blk inconclusive, KCNH2 3.1 inh -82.8
CCOC(=O)N1CCC(Nc2cccc(SC)c2)CC1	JMJD2E inh inconclusive, KCNH2 3.1 inh -71
C/C(=N\NC(=O)c1cc(-c2cccnc2)nc2ccccc12)c1ccccc1O	Six1-Eya2 inh inconclusive, KCNH2 3.1 inh -109.9
Oc1ccccc1N=Nc1ccccc1O	Six1-Eya2 inh -86, JMJD2E inh 32µM (no result: CtBP-E1A blk)
Cc1ccnc(NS(=O)(=O)c2ccc(NC(=O)c3ccc(Cl)cc3[N+](=O)[O-])cc2)n1	KCNH2 3.1 inh -133.7 (no result: JMJD2E inh)
CC1CCCC(C)N1NC(=O)c1ccc(Cl)c(S(N)(=O)=O)c1 (stereo unspecified)	JMJD2E inh inconclusive
O=C(Nc1ccc2ccccc2c1)c1ccc2[nH]c(=O)c(=O)[nH]c2c1	Six1-Eya2 inh inconclusive, CtBP-E1A blk -84.5 (no result: JMJD2E inh)
CCCCN(C(=O)c1oc2ccc(OCC)cc2c1C)c1c(N)n(CC(C)C)c(=O)[nH]c1=O	none (no result: JMJD2E inh)
CCc1cccc(C)c1NC(=O)c1ccc2nc(N3CCOCC3)sc2c1	none (no result: JMJD2E inh)
CC(C)CN(C(=O)CN1C(=O)C2CCCCC2C1=O)c1c(N)n(Cc2ccccc2)c(=O)[nH]c1=O (stereo unspecified)	none (no result: JMJD2E inh)
CCn1ncc(/C=N/N=C2\CCC3C4CCc5cc(O)ccc5C4CCC23C)c1C (stereo unspecified)	none
COC(=O)c1ccc2c(c1)C(C)(C)C(/C=C/c1ccccc1O)=[N+]2C	JMJD2E inh inconclusive
CN(C)/C=C/C(=O)c1ccc(-n2cccc2)cc1	none
COc1ccc(Nc2ccccc2N)cc1	JMJD2E inh 10µM
Cc1ccc(S(=O)(=O)Nc2cccc(-n3cnnn3)c2)cc1	none (no result: JMJD2E inh, CtBP-E1A blk)
Cc1ccc(S(=O)(=O)N(C)c2ccc(C(=O)Nc3cccc(C)n3)cc2)cc1	none (no result: JMJD2E inh, KCNH2 3.1 inh)
CCc1ccc(NC(=O)c2sc3nc4n(c(=O)c3c2C)CCC4)cc1	KCNH2 3.1 inh -90.6 (no result: JMJD2E inh, CtBP-E1A blk)
N=C(N)SCc1nc2ccccc2c(=O)n1-c1ccccc1	Six1-Eya2 inh -82!, JMJD2E inh inconclusive, CtBP-E1A blk -83!
COC(=O)C1Cc2c([nH]c3ccccc23)C2(CCN(Cc3ccccc3)CC2)N1 (stereo unspecified)	CtBP-E1A blk inconclusive, KCNH2 3.1 inh -81.2 (no result: JMJD2E inh)
CC(C)OC(=O)[C@@H]1CC[C@H](C)[C@@H](CCC[C@@H]2CC=C[C@H](CC#N)O2)O1	none (no result: Six1-Eya2 inh, hERG WT inh, CtBP-E1A blk, KCNH2 3.1 inh)
CN1CCN(C2Cc3ccccc3Sc3ccc(Cl)cc32)CC1 (stereo unspecified)	KCNH2 3.1 inh inconclusive
Cc1ccc(NC(=S)NCCN(C2CCCCC2)C2CCCC2)cc1C	none
CC(=O)Nc1c(F)cc(Br)cc1F	KCNH2 3.1 inh -94.8
Cc1cc(NC(=O)C23CCC(C)(C(=O)O2)C3(C)C)no1 (stereo unspecified)	KCNH2 3.1 inh -191
CCN(CC)S(=O)(=O)c1cccc(C(=O)N/N=C(\C)c2ccc(O)cc2O)c1	Six1-Eya2 inh -67, JMJD2E inh 25µM, CtBP-E1A blk inconclusive
Cc1c2cnn(CC(=O)Nc3cccc(C(F)(F)F)c3)c(=O)c2c(C)n1Cc1ccccc1F	none
COC1OC(COC(=O)c2ccccc2)C(OC(=O)c2ccccc2)C1OC(=O)c1ccccc1 (stereo unspecified)	none (no result: JMJD2E inh)
CC1CN(CC(O)COC2CCC(C(C)(C)C)CC2)CC(C)O1 (stereo unspecified)	none
CCC(=O)Nc1ccc(Nc2ccccc2)cc1	hERG WT inh -82
Cn1c(-c2ccccc2)c(Sc2ccccc2)c2cc(-c3ccc4cc[nH]c4c3)ccc21	none (no result: JMJD2E inh, hERG WT inh, KCNH2 3.1 inh)
CC(=O)[C@@H]1[C@H]2[C@H](C(=O)[C@H]3OC[C@@H]2O3)[C@H]2C=Cc3ccccc3N21	JMJD2E inh 12.6µM (no result: Six1-Eya2 inh, hERG WT inh, CtBP-E1A blk, KCNH2 3.1 inh)
Cn1c(Cc2csc(N)n2)nnc1SCC(=O)NC1CCCCC1	JMJD2E inh inconclusive
Cc1cc(C)nc(N/N=C/c2ccccc2OCc2ccc(Br)cc2)n1	none
COc1ccc(/C=N/NC(=O)c2ccncc2)c(OC)c1	none (no result: JMJD2E inh, CtBP-E1A blk)
CCOC(=O)N1CCN(C(=O)C[C@@H]2C[C@@]3(C(=O)OCC)CCCC=C3N(CCC3=CCCCC3)C2=O)CC1	none (no result: JMJD2E inh, hERG WT inh, KCNH2 3.1 inh)
Cc1ccc2c(c1)N(C(=O)CCC(=O)NCCCN1CCN(C)CC1)CCO2	none (no result: JMJD2E inh)
Cc1cc(NC(=O)CSc2nnc(-c3ccc(O)cc3)o2)no1	Six1-Eya2 inh inconclusive
CCCN1CCN(CCCNC(=O)C2CCCN(c3nc4ccc(OCC)cc4s3)C2)CC1 (stereo unspecified)	none
CCN(CC(=O)NCC1CCCO1)S(=O)(=O)c1ccc(Cl)cc1 (stereo unspecified)	hERG WT inh -80 (no result: JMJD2E inh)
CCOCCCn1c(SCC(=O)NCc2ccco2)nc2c(sc3ccccc32)c1=O	JMJD2E inh inconclusive
O=C(/C=C/c1ccco1)Oc1ccc(C(=S)N2CCOCC2)cc1	Six1-Eya2 inh -89, CtBP-E1A blk -93
CCOc1ccc2nc(N3CCCC(C(=O)N4CCN(CC)CC4)C3)sc2c1 (stereo unspecified)	JMJD2E inh inconclusive, KCNH2 3.1 inh -86
Cc1cc(C)cc(N=Cc2ccc([N+](=O)[O-])s2)c1	Six1-Eya2 inh inconclusive, JMJD2E inh inconclusive, CtBP-E1A blk inconclusive
O=[N+]([O-])c1cccc(/C=N/n2cnnc2)c1O	none
Cc1ccn2c(Cc3ccccc3)c(-c3ccc(Br)cc3)nc2c1	KCNH2 3.1 inh -74 (no result: JMJD2E inh)
